# Experimental data published in PubChem BioAssay.
# The source made the active and inactive calls.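 How the source made its calls, unless noted: active means visual image review flags a hit and inhibition of aggregation exceeds 20%; inconclusive means visual hit but inhibition at or below 20%; inactive means no hit on visual image review.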
# Key:
# [1] = inhibitors of TNFa-induced NFkB p65 translocation, primary screen, imaging, HUVEC, MLSMR starter and 10KST1 sets (AID 438;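 active means inhibition above 20% together with a positive visual image hit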;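 further: compound added about 3h40 before a 20 min TNFalpha stimulation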;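 on inhibition: signal is the nuclear over cytoplasmic p65 intensity ratio per well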); settings: HUVEC TNFa-induced p65 nuclear translocation; cell count: measured here: nuclei count (cytotoxicity indicator), at 2.08 µM; inhibition: at 2 µM, stronger effect = higher value, 0% TNFa-plus-vehicle, 100% no-TNFa wells
# [2] = inhibitors of mutant huntingtin aggregation, primary screen, imaging, exon1htt(103Q)mCFP cells, high-content imaging (AID 483); settings: exon1htt(103Q)mCFP cell line, aggregate imaging, at 2 µM; inhibition of aggregation: stronger effect = higher value; nuclei count: measured here: cell count, toxicity;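 further: compound exposure lasted 3 days before fixation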;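 on nuclei count: percent of the per-plate median nuclei count of sample wells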
# [3] = inhibitors of E-selectin induction by TNFa, primary screen, imaging, HUVEC, immunofluorescence, MLSMR starter and 10KST1 sets (AID 487;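 active means visually confirmed hit in the image check and inhibition above 20%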;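 on inhibition: signal is fraction of cell area covered by stained E-selectin grains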;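 on nuclei count: 100% = median nuclei count of all wells on the same plate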); settings: HUVEC TNFalpha-induced E-selectin immunofluorescence imaging, at 2 µM; inhibition: stronger effect = higher value; nuclei count: measured here: cell number, toxicity
# [4] = molecular target: Voltage-gated potassium channel subunit beta-2 (Rattus norvegicus) (UniProt P62483); test: KvBeta enzyme negative modulators, primary screen, biochemical, NADPH fluorescence (AID 622;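 active means fluorescence slope higher than the sample average by over 3 SD, cut at about -0.22 in these data, passing the limit was not always enough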;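 further: slope of raw intensity against log time taken from 70 to 1610 s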); settings: recombinant KvBeta, 4-cyanobenzaldehyde reduction, at 10 µM, stronger effect = higher value
# [5] = molecular target: Voltage-gated potassium channel subunit beta-2 (Rattus norvegicus) (UniProt P62483); test: KvBeta positive modulators, primary screen, biochemical, NADPH fluorescence (AID 623;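 active means NADPH fluorescence slope more negative than the mean of all samples by about 3 SD, 99.7% confidence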;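 further: fluorescence intensity change per second fitted from 20 to 320 s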); settings: Recombinant KvBeta, NADPH fluorescence decrease slope, 10 min; at 10 µM; stronger effect = lower value
# [6] = molecular target: Alpha-2C adrenergic receptor (Homo sapiens) (UniProt P18825); test: modulators of alpha2C/GIRK thallium flux, primary screen, cell-based, HEK293 alpha2C/GIRK1/2 (AID 624;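 active means fluorescence slope after compound addition differing from the mean of all screened samples at 99.7% confidence, in either direction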;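 further: slope of fluorescence ratio to pre-addition baseline per second over 15 to 24 s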); settings: thallium flux BTC fluorescence, at 10 µM, actives lie on both sides
# [7] = inhibitors of Sendai virus-induced IRF3 signaling, primary screen, TLR/RLR signaling modifier project, cell-based, Sendai virus stimulus, luciferase, 10K MLSCN set (AID 602276;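 active means inhibition at or above 50% at 10 µM; inactive means inhibition below 50%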;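 further: firefly luciferase from ISG56 promoter only with Renilla not read in this screen; 0% = Sendai virus plus DMSO and 100% = medium plus DMSO without virus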); settings: HEK293 RL24 IRF3 luciferase reporter, at 10 µM, stronger effect = higher value
# [8] = inhibitors of poly I:C-induced TLR3 signaling, primary screen, cell-based, poly I:C stimulus, luciferase, 10K MLSCN set (AID 602277;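 active means inhibition of the reporter signal at or above 50%; inactive means inhibition below 50%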); settings: HEK293-TLR3 RL24 IRF3 luciferase reporter, at 10 µM, stronger effect = higher value
# Sequence of Alpha-2C adrenergic receptor (Homo sapiens) (P18825 whole entry, looked up): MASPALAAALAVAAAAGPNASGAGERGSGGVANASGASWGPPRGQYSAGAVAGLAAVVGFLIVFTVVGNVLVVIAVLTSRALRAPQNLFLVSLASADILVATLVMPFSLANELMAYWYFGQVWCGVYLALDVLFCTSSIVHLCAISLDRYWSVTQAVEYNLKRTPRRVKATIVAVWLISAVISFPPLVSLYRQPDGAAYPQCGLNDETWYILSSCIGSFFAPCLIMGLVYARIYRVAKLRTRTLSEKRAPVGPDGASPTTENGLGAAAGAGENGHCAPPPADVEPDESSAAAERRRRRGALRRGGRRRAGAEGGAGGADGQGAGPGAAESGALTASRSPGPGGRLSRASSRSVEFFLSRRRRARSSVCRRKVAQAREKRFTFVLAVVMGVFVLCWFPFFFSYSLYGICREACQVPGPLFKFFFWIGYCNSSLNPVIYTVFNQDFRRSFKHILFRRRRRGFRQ
# Sequence of Voltage-gated potassium channel subunit beta-2 (Rattus norvegicus) (P62483 whole entry, looked up): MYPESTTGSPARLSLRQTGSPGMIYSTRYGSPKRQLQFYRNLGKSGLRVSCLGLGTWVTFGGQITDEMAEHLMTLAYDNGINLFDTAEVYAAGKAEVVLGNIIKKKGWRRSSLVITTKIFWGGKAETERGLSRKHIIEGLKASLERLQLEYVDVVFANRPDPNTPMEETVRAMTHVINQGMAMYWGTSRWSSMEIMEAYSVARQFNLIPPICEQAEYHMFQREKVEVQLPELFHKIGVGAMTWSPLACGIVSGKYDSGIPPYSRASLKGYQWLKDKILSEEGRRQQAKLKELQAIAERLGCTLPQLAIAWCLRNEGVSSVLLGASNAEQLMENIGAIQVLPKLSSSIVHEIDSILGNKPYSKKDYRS
SMILES,cell count [1],inhibition [1],inhibition of aggregation [2],nuclei count [2] [%],inhibition [3],nuclei count [3] [%],fluorescence slope [4],NADPH fluorescence slope [5],slope [6],inhibition [7],inhibition [8]
CCOC(=O)c1cc2sccc2n1Cc1ccccc1,417,7.3% (inactive),-5.2% (inactive),101,-147% (inactive),99.7,-0.598 (inactive),-9.9e-06 (inactive),0.00361 (inactive),-10.3% (inactive),-7.29% (inactive)
Cc1ccc(-c2cc(C(=O)NCCN3CCOCC3)no2)cc1,605,1.9% (inactive),41.6% (inactive),69.9,-4% (inactive),101,-0.452 (inactive),8.4e-05 (inactive),0.0051 (inactive),-29.5% (inactive),-36.6% (inactive)
CC(Sc1nc(-c2ccccc2)cc(C(F)(F)F)n1)C(=O)N1CCC(C(N)=O)CC1 (stereo unspecified),446,7.2% (inactive),8.9% (inactive),97.1,-45.8% (inactive),126,-0.455 (inactive),-8.9e-05 (inactive),0.00612 (inactive),17.5% (inactive),24.5% (inactive)
Cc1ccc(S(=O)(=O)NCCN2CCOCC2)cc1C,408,-14.3% (inactive),21.7% (inactive),92.2,31.4% (inactive),86.3,-0.611 (inactive),1.4e-07 (inactive),0.00599 (inactive),13.7% (inactive),26.5% (inactive)
Cc1cccc(Cn2c(SCC(=O)Nc3ccccc3)nc3c2c(=O)[nH]c(=O)n3C)c1,467,5.4% (inactive),44.6% (inactive),83.4,4.7% (inactive),89.8,-0.394 (inactive),2.9e-05 (inactive),0.0074 (inactive),14.6% (inactive),13.4% (inactive)
CCOC(=O)/C=C1\CC(=O)Nc2nonc2N1,330,-3.4% (inactive),2% (inactive),105,-22.6% (inactive),118,-0.507 (inactive),-6.7e-05 (inactive),0.00414 (inactive),22% (inactive),21.4% (inactive)
CCc1c(C)n([O-])c2c([n+]1=O)CCC2,369,2.8% (inactive),-1.6% (inactive),106,3.1% (inactive),111,-0.51 (inactive),-1.5e-05 (inactive),0.00618 (inactive),-11.4% (inactive),7.02% (inactive)
Cc1ccccc1NC(=O)NCCCN1CCN(C2CCCCC2)CC1,411,-1.8% (inactive),8.9% (inactive),81.8,-119% (inactive),108,-0.61 (inactive),2.5e-06 (inactive),0.00551 (inactive),3.03% (inactive),13% (inactive)
CCOC(=O)C1CCCn2c1nc1sc3c(c1c2=O)CCCC3 (stereo unspecified),457,3.7% (inactive),-6% (inactive),110,-114% (inactive),115,-0.435 (inactive),9.6e-06 (inactive),0.00445 (inactive),-24.3% (inactive),-20.3% (inactive)
CCOC(=O)C1CCCN(CC(=O)NC2CC2)C1 (stereo unspecified),446,1.1% (inactive),-11.4% (inactive),98.9,-23.9% (inactive),101,-0.318 (inactive),-7.1e-05 (inactive),0.00531 (inactive),13.3% (inactive),15.3% (inactive)
CCc1ccc(N2CC34C=CC(O3)C(C(=O)OC)C4C2=O)cc1 (stereo unspecified),535,4% (inactive),11.3% (inactive),85.3,-7.9% (inactive),101,-0.589 (inactive),6.6e-06 (inactive),0.00784 (inactive),7.96% (inactive),30.4% (inactive)
Cc1c(C(=O)OCC(C)C)[nH]c2c1C(=O)CC(c1ccco1)C2 (stereo unspecified),464,8.4% (inactive),-226% (inactive),4,-91.9% (inactive),96.5,-0.492 (inactive),-3.2e-07 (inactive),0.00635 (inactive),75.6% (active),76.5% (active)
COc1ccc2cc3cc(C(=O)NCC4CCCO4)oc3nc2c1 (stereo unspecified),323,-7.8% (inactive),3.3% (inactive),56.8,-20.5% (inactive),108,-0.0444 (active),-1.4e-06 (inactive),0.00645 (inactive),-11.2% (inactive),-36.3% (inactive)
CCOC(=O)N1CCN(C(=O)c2csc3c2CCCCC3)CC1,775,-27.2% (inactive),15.1% (inactive),121,-86% (inactive),106,-0.311 (inactive),1.7e-05 (inactive),0.00586 (inactive),-2.32% (inactive),9.33% (inactive)
COc1ccc(Cn2nnnc2C(c2cccs2)N2CCOCC2)cc1 (stereo unspecified),572,-4.8% (inactive),-10.4% (inactive),98.8,-10.4% (inactive),114,-0.419 (inactive),1.2e-06 (inactive),0.00389 (inactive),-1.07% (inactive),-0.428% (inactive)
O=C(OCc1ccccc1F)c1ccc2c(c1)OCCO2,372,3.4% (inactive),-14.1% (inactive),103,-0.9% (inactive),90.8,-0.448 (inactive),-8.7e-06 (inactive),0.00627 (inactive),-0.266% (inactive),-113% (inactive)
COc1ccc2[nH]c(=O)c(CNC3CCCCC3)cc2c1,673,6.3% (inactive),3.5% (inactive),112,-17.6% (inactive),90.1,-0.452 (inactive),-3.4e-05 (inactive),0.00407 (inactive),6.87% (inactive),29% (inactive)
CCOC(=O)N1CCN(C(=O)c2ccc3nc4ccsc4c(=O)n3c2)CC1,542,9.1% (inactive),-30.4% (inactive),65.4,12.9% (inactive),95.5,-0.324 (inactive),-1.8e-05 (inactive),0.00717 (inactive),14.6% (inactive),44.2% (inactive)
O=C1C(C=NCCCn2ccnc2)=C(O)c2ccccc21,422,5.8% (inactive),-8.1% (inactive),104,-50.8% (inactive),113,-0.589 (inactive),-2.7e-05 (inactive),0.0063 (inactive),9.44% (inactive),37.1% (inactive)
Cc1cc(C)c2c(=O)n(CC(=O)NCCCN3CCOCC3)sc2n1,594,8.2% (inactive),1.1% (inactive),118,36.7% (inactive),106,-0.548 (inactive),-3.1e-05 (inactive),0.00687 (inactive),10.4% (inactive),40.4% (inactive)
CCOC(=O)c1cc(NC(=O)SCC(=O)O)c(C)nc1C,762,5.1% (inactive),-19.7% (inactive),111,-99.8% (inactive),128,-0.484 (inactive),-3.2e-05 (inactive),0.0071 (inactive),7.76% (inactive),9.57% (inactive)
O=C1CN(Cc2ccccc2)C(=NCc2ccco2)S1,446,3.4% (inactive),-5.3% (inactive),99.8,13.6% (inactive),97.4,-0.451 (inactive),-2.2e-05 (inactive),0.00487 (inactive),8.96% (inactive),30.9% (inactive)
COc1cccc(-n2ccnc2SCC(=O)N2CCc3ccccc32)c1,565,-7.6% (inactive),3% (inactive),108,1.1% (inactive),89.7,-0.536 (inactive),-1e-05 (inactive),0.00609 (inactive),-3.01% (inactive),-5.47% (inactive)
CC(=O)NC(Cc1ccccc1)C(=O)NC1CCN(C(=O)c2cnccn2)CC1 (stereo unspecified),991,-1% (inactive),-7% (inactive),136,-54.3% (inactive),120,-0.48 (inactive),-2.5e-05 (inactive),0.00556 (inactive),12.1% (inactive),28.6% (inactive)
CCCCCOC(=O)C1=C(C)N(C)C(=O)NC1c1cc(Br)c(O)c(OC)c1 (stereo unspecified),563,-9.9% (inactive),-39.7% (inactive),105,25.8% (inactive),105,-0.624 (inactive),5.7e-06 (inactive),0.0067 (inactive),1.53% (inactive),21.1% (inactive)
CCOC(=O)N1CCC(NC(=O)c2cc3c(=O)n(C)c4ccccc4c3n2C)CC1,701,-2.8% (inactive),4.2% (inactive),140,-50.1% (inactive),112,-0.416 (inactive),-6.5e-05 (inactive),0.00503 (inactive),4.95% (inactive),28.7% (inactive)
